Measured values reported in PubChem BioAssay AID2566 (National Center for Advancing Translational Sciences (NCATS), 2010).
Results filed as inconclusive are left out. The source made the active and inactive calls.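 Rule for the calls: active = compound that pushes labeled neuropeptide S off its receptor in a binding test; inconclusive = all other tested compounds; inactive = none, nothing was called inactive.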

Target: Neuropeptide S receptor (Homo sapiens) (UniProt Q6W5P4)
Assay: Confirmation Concentration-Response Assay for Antagonists of the Neuropeptide S Receptor: Radioligand Displacement, SAR for Probe
Conditions: CHO-hNPSR, [125I]Y10-NPS displacement, 1.5 h
Excerpt: NIH Chemical Genomics Center [NCGC] NIH Molecular Libraries Probe Production centers Network [MLPCN] MLPCN Grant: X01-DA026210-01 Assay Submitter (PI): Heilig, Markus Alexander NCGC Assay Overview: Neuropeptide S receptor (NPSR), previously known as GPR154, is a recently de-orphanized G protein coupled receptor. Its endogenous ligand is the 20 amino acids peptide Neuropeptide S (NPS). […] NPS and its receptor are found in various tissues. Specifically they are highly expressed in brain areas that have been implicated in modulation of arousal, stress and anxiety. Central administration of NPS in mice produces an unusual profile of activity by inducing wakefulness and arousal, while at the same time suppressing anxiety. Therefore, NPSR may represent a novel drug target for the treatment of sleep and anxiety disorders. As one method of confirming the specific activity of compounds active in the primary screen (AID 1461), we developed an assay to measure the displacement of radio-labeled native ligand, NPS, from its receptor in vitro.
The assay was carried out as described (Xu et al. (2004) Neuron, 43: 487-497) with minor modification. Y10-NPS labeled with 125I was bought from NEN Perkin Elmer (Boston, MA). […] Nonspecific binding was determined in the presence of 1 uM unlabeled human NPS. […] Bound radioactivity was counted in a liquid scintillation counter.

Neuropeptide S receptor (Homo sapiens), sequence (Q6W5P4 whole entry, looked up): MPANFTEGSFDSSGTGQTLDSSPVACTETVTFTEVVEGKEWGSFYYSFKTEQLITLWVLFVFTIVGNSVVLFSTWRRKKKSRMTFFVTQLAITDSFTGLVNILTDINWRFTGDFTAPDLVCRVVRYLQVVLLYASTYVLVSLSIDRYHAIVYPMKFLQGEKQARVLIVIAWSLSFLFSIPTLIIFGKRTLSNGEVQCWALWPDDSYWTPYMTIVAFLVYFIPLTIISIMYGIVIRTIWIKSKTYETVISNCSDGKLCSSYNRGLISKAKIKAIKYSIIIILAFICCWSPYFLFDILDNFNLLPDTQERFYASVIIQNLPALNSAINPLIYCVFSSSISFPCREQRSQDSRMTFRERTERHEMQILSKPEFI

SMILES | Potency
Cc1c(P(=S)(c2ccccc2)c2ccccc2)[n+]2ccccc2n1C | 84.3 nM (active)
Cc1c(P(=S)(c2ccccc2)c2ccccc2)[n+]2ccccc2n1C/C=C/c1ccccc1 | 1 nM (active)
